Experiments:
Test in all cases: log2 ratio of Biotin-Ahx-Ub-VS probe labelling (fragment/DMSO); higher = less target engagement (more negative = stronger competition), active = hit call of the paper (q ≤ 0.05, log2 ratio ≤ -1)
Details in all cases: compound concentration: 200 uM; treatment time: 3 h
USP34 = USP34 (UniProt Q70CQ2)
How it was run: (§1)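 Triplicate samples of HEK293T lysate, 495 µg each, received fragment at 200 µM or vehicle for 3 h, followed by Biotin-Ahx-Ub-VS (0.5 µM final) for 1 h. After NeutrAvidin enrichment of labelled DUBs and LysC/trypsin digestion, peptides were run by diaPASEF LC-MS/MS. The values are average log2 fragment/vehicle ratios from global-median-normalised Spectronaut label-free quantities, tested by unpaired t-test on proteins having ≥2 unique peptides.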

USP36 = target: T1, USP36 (UniProt Q9P275)
T1 sequence (whole entry): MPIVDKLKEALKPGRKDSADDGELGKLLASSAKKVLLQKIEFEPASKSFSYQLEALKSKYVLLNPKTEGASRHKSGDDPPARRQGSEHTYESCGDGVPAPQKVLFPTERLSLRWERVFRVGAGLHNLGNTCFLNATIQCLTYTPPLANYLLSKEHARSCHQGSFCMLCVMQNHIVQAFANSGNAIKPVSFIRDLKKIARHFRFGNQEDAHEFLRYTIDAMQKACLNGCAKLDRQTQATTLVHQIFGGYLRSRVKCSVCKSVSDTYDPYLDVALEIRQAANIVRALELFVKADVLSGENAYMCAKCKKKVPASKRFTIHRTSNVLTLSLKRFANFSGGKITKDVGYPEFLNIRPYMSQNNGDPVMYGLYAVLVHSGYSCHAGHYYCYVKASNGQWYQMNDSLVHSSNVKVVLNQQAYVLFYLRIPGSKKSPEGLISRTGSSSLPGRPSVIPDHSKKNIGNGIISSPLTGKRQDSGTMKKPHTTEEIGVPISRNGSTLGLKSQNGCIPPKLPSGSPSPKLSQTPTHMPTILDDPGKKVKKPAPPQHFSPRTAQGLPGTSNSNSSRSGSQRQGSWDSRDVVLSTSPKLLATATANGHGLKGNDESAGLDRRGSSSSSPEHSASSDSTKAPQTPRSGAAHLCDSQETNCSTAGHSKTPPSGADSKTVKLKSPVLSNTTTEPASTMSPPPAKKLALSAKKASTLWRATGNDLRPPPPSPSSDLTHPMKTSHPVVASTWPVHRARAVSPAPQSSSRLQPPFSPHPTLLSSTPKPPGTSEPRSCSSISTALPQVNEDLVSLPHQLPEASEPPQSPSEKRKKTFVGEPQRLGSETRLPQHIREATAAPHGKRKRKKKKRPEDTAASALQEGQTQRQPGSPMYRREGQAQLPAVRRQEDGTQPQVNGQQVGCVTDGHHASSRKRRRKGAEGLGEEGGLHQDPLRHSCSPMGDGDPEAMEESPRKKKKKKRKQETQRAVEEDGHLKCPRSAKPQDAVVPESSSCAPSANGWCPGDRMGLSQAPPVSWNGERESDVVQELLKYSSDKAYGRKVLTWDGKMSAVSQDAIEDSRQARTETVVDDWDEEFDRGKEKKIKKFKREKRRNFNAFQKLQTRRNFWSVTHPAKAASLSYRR
How it was run: as §1

USP38 = target: T2, USP38 (UniProt Q8NB14)
T2 sequence (whole entry): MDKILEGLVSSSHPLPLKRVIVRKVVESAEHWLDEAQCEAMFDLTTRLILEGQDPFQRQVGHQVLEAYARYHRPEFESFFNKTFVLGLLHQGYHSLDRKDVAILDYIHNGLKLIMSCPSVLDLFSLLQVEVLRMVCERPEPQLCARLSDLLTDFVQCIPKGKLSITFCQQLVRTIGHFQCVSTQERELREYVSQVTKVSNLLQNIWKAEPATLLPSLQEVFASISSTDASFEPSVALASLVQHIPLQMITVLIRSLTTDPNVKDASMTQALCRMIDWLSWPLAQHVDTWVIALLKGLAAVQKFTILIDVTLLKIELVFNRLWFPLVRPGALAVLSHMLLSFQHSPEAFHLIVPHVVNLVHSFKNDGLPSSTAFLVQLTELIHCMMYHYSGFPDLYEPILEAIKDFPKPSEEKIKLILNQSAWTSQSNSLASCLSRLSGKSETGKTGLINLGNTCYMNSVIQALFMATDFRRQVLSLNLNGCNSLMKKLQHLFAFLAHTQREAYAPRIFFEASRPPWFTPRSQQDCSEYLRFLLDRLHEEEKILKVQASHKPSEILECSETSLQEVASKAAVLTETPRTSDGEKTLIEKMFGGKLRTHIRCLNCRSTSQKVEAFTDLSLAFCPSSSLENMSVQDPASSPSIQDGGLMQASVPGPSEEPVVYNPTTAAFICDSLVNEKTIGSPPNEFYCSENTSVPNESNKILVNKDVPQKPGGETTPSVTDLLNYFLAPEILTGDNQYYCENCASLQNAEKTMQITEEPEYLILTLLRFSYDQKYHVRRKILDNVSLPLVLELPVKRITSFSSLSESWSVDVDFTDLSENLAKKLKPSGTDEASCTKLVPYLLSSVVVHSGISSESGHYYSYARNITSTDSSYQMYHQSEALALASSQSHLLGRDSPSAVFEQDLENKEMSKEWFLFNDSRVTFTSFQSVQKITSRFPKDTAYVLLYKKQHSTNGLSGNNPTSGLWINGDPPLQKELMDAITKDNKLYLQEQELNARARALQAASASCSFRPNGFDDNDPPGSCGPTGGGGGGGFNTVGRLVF
How it was run: as §1

USP39 = target: T3, USP39 (UniProt Q53GS9)
T3 sequence (whole entry): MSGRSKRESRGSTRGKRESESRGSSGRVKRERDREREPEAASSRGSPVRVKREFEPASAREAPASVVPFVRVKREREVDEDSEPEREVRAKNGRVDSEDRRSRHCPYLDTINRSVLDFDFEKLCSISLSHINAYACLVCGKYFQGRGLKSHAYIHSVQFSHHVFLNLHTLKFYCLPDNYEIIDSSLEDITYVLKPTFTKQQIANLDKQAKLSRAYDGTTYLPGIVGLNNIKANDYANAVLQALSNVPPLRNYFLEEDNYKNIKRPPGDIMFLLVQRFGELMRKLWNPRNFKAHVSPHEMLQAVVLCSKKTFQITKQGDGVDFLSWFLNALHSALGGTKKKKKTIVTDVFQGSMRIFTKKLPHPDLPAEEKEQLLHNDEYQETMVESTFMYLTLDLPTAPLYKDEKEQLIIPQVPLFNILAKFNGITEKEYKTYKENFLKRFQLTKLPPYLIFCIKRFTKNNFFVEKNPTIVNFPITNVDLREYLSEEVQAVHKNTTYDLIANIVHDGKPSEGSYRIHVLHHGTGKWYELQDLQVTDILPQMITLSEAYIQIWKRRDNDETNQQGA
How it was run: as §1

USP4 = target: T4, USP4 (UniProt Q13107)
T4 sequence (whole entry): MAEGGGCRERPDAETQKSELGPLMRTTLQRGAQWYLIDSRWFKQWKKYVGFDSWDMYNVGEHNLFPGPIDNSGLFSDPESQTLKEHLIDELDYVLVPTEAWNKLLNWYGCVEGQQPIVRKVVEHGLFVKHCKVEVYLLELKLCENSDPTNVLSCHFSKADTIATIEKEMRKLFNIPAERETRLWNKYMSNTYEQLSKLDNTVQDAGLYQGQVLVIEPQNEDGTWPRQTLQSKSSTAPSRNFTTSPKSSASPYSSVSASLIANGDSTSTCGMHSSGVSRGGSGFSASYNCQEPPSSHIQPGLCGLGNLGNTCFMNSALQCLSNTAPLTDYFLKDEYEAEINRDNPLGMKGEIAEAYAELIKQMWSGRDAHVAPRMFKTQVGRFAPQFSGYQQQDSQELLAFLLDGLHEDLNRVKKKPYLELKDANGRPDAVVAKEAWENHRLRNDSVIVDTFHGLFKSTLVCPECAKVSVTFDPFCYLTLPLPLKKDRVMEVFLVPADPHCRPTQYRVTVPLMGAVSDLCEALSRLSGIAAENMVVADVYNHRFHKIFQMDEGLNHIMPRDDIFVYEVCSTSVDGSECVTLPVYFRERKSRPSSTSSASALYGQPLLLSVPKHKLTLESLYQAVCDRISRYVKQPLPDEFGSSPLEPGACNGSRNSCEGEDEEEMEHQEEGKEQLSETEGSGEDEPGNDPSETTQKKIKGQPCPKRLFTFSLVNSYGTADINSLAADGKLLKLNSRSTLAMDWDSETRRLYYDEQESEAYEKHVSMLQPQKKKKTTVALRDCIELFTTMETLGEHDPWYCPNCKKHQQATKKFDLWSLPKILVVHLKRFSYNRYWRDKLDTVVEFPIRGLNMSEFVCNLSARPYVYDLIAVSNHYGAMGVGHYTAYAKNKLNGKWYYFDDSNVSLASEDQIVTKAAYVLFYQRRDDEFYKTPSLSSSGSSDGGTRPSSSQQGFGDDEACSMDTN
How it was run: as §1

Measured: log2 ratio of Biotin-Ahx-Ub-VS probe labelling

Sequence of USP34 (Q70CQ2 whole entry, the tested form may be a part): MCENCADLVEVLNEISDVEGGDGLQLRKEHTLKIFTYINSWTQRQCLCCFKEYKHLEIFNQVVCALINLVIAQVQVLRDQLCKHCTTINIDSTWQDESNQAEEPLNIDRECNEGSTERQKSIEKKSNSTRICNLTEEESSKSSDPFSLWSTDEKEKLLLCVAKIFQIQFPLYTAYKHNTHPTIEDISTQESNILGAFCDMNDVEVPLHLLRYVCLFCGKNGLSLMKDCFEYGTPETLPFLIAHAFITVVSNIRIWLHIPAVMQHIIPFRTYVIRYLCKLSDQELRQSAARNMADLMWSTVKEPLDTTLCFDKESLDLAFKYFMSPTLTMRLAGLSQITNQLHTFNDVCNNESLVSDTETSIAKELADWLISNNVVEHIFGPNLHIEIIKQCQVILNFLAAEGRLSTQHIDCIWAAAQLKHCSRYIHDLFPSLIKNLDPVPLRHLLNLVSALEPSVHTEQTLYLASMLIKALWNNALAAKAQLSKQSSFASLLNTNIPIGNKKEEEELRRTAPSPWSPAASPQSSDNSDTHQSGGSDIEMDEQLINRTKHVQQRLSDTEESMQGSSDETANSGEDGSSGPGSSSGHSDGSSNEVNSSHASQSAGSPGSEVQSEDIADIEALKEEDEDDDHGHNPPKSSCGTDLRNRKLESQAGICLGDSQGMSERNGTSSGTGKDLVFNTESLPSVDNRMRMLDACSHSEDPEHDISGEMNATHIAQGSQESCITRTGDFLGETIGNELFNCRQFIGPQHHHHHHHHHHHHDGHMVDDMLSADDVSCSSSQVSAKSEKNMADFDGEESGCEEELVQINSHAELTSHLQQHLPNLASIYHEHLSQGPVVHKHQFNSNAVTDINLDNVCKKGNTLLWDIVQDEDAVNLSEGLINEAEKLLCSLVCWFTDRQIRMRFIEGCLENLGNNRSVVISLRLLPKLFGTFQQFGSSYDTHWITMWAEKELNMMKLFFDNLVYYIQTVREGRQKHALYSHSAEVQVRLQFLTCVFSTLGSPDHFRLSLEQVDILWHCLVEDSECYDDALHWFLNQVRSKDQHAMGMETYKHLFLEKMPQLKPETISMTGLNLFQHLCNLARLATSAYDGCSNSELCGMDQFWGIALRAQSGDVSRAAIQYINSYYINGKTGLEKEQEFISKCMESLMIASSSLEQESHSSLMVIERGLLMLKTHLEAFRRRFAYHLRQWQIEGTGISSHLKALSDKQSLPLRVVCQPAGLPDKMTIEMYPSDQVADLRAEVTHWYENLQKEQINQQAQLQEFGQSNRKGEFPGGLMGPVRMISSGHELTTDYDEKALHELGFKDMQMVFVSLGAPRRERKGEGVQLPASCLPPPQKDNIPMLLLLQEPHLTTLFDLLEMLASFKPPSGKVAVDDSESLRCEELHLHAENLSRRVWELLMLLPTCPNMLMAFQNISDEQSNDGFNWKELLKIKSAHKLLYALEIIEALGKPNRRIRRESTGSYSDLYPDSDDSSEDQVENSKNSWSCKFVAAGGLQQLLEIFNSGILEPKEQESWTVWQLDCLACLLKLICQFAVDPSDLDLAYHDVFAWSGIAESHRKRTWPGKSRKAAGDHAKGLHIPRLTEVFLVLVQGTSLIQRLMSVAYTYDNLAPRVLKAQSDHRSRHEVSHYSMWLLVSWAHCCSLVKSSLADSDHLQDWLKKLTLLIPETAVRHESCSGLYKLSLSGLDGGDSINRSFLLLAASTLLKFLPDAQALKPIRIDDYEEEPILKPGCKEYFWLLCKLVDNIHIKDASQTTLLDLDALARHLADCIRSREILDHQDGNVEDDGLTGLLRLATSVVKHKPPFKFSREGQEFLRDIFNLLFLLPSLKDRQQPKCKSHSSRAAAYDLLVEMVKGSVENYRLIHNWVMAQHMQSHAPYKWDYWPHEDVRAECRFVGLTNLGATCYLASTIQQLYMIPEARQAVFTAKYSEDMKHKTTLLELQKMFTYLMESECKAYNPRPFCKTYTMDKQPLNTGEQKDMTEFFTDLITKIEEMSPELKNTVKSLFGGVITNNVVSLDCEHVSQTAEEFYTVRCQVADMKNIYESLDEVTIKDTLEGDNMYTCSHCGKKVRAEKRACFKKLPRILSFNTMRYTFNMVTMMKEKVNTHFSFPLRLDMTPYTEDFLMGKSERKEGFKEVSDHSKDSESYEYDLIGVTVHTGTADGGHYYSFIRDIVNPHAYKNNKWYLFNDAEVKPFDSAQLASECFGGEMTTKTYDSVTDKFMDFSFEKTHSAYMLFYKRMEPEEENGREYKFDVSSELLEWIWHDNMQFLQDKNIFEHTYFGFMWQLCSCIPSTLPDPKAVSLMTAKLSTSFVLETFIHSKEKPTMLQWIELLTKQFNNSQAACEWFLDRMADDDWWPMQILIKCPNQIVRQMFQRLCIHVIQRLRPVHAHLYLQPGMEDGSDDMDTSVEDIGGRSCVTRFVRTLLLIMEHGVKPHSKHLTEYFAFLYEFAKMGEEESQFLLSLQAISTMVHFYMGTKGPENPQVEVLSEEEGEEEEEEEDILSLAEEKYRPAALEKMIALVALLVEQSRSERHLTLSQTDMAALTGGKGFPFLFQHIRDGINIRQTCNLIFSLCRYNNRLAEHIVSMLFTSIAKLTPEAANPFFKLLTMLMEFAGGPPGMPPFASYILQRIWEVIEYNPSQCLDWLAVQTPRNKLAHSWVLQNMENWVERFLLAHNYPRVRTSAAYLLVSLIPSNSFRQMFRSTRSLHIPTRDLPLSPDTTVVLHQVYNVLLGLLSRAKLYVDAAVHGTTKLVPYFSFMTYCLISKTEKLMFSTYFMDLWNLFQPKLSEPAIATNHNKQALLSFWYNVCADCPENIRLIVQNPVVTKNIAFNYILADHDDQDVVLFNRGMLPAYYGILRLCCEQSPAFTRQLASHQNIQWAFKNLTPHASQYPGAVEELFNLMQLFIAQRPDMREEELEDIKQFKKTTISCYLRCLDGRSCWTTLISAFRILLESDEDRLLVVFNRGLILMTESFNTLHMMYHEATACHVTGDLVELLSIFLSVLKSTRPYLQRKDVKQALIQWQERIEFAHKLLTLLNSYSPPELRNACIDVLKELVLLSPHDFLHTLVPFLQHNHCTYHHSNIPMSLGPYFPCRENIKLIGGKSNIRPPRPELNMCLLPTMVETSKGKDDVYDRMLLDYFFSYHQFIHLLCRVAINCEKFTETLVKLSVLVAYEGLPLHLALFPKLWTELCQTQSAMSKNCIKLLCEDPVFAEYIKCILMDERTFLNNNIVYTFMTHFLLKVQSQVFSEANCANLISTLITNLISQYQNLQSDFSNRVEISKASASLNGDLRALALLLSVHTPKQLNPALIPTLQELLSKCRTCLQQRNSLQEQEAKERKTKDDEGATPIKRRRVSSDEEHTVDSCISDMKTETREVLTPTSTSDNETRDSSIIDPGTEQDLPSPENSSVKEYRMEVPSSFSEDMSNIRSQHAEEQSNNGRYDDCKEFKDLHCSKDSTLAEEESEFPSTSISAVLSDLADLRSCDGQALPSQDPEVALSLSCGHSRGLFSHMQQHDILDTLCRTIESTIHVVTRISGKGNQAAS

O=C(CCl)Nc1cccc(C(=O)N2CCSCC2)c1
inactive: USP34 -0.185 | USP36 0.0297 | USP38 -0.0941 | USP39 0.29 | USP4 -0.272

Reference: the supplement of paper PMC11732987, “Enantioselective OTUD7B fragment discovery through chemoproteomics screening and high-throughput optimisation” (Communications Chemistry, 2025)
